Assay outcomes from PubChem BioAssay.
Most compounds without a hit are left out; they make up all but 7.1% or so of the library.
MCF10A rerep: DNA re-replication induction in MCF 10a cells; 350,000 tested, 2.9% active; Potency, µM (top dose mostly 46.1 µM), hits mostly activators; MCF 10A DNA re-replication, Hoechst nuclear intensity, 48 h; note: nearly all actives have a fitted effect of over 50% in size
PINK1 modulator: modulators of PINK1 expression; PINK1 immunofluorescence, high-content cytometry, 24 h; Potency, µM (series often up to 76.6 µM), usual class: activators; 410,000 tested, 0.2% active; active = well fitted activation curve with a large enough effect; inconclusive = small, poorly fitted or top-dose-only effect; cell line not stated here; note: nearly all actives have a fitted effect of over 65% in size
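PINK1 protein level read as immunofluorescence by microplate cytometer in a fixed, stained stable cell line after 24 h exposure to five compound concentrations, with CCCP as control.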
IL1B secr inh: inflammasome signaling inhibition, IL-1 beta readout. THP-1 LPS/ATP IL-1B secretion, AlphaLISA, 16 h; stronger effect = lower value. activity change, % at 57.5 µM. 360,000 tested, 4.7% active; in the data active = activity change below about -50%; inconclusive = mostly about -30% to -49%
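Secreted IL-1B measured by AlphaLISA bead assay after 16 h compound exposure of THP-1 cells; compounds (final up to 57.5 uM) added 1 h before LPS (250 ng/mL) and ATP (1.25 mM) stimulation; lower signal means less secretion.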
ATXN2 expr inh: inhibitors of ATXN2 expression. Potency, µM (series often up to 57 µM), most hits filed as inhibitors. HEK-293 ATXN2-luciferase reporter, luminescence, 24 h. AID 1745845. 360,000 tested, 0.72% active; note: nearly all actives have a fitted effect of over 55% in size
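ATXN2-luciferase reporter cells (luciferase flanked by upstream and downstream ATXN2 gene portions) were treated 24 h at 37 °C with compounds at up to 57 uM. SteadyGlo luminescence gave expression; GF-AFC fluorescence gave viability.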
SW480 rerep: DNA re-replication induction in SW480 cells; 340,000 tested, 1.8% active; AID 624297; Potency, µM (titrated, usually from 46.1 µM), usual class: activators; SW480 DNA re-replication, Hoechst DNA content imaging, 48 h; note: nearly all actives have a fitted effect of over 55% in size
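Readout is total intensity of Hoechst-stained nuclei, excited at 405 nm and collected at 500-530 nm. Compound treatment lasted 48 hr at 37 C in 5% CO2 before staining.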
ATXN viability: viability counter-screen for ATXN expression inhibitors; 400,000 tested, 0.49% active; S2 cells (HEK-293 line with an ATXN2-luciferase reporter) viability, CellTiter-Fluor protease fluorescence, 24 h; Potency, µM (highest dose often 56.7 µM), most hits filed as cytotoxic; note: nearly all actives have a fitted effect of over 40% in size
Numbers stand for hits; 0 = inactive; ? = inconclusive; - = no result given; [ ] = another dose, or the depositor's remark. Unless noted, calls come from the whole dose curve; as a rule, active = well fitted curve in the direction sought with a large enough effect; inconclusive = small, poorly fitted or top-dose-only effect, or another doubt; inactive = no such curve, though single readings can be large; an effect the other way counts as inactive or inconclusive.

SMILES	MCF10A rerep	PINK1 modulator	IL1B secr inh	ATXN2 expr inh	SW480 rerep	ATXN viability
C=CCOc1ccc(C=CC(=O)c2c(O)c(OC)c(OC)c(OC)c2OC)cc1	?	0	-102.2	0	0	0
COc1cccc(OCCOCC(O)CN2CCN(Cc3ccc(Cl)cc3)CC2)c1 (centres undefined)	?	0	0	0	0	0
COc1cc(C(=O)NCC2CCCO2)ccc1OCc1ccc(Cl)cc1Cl (centres undefined)	0	0	-86	0	0	0
Cc1cc(Br)c(OCC(=O)NN)c2c1CCC2	15µM	0	0	0	0	0
O=C(N/N=C/c1ccc(F)cc1)c1cccc(NC(=O)c2ccc(F)cc2)c1	21µM	?	0	0	0	0
Cc1cc2nc(/C(C#N)=C/c3ccncc3)[nH]c2cc1C	23µM	0	0	0	13µM	0
C[N+]1(C)CCN(CC(O)(c2ccccc2)C2CCCCC2)CC1 (centres undefined)	-	-	-	-	-	0
CN1CCN(C(=O)c2ccc(-c3cnc4cccnn34)cc2)CC1	-	0	0	0	-	0
Cc1ccc(S(C)(=O)=NS(=O)(=O)c2cccc3nsnc23)cc1 (centres undefined)	0	0	-53.2	0	0	0
Nc1nc2n(n1)C(c1cccs1)CC(c1ccc(F)cc1)N2 (centres undefined)	0	0	0	0	0	0
Cc1ccc(CN2CCN(CC(=O)NCc3ccccc3Cl)C2=O)cc1	-	0	-	0	-	0
O=C(NCC(c1ccco1)N1CCCCC1)c1ccc(OCc2ccccc2)cc1 (centres undefined)	0	0	0	0	0	0
CCOCN(C(=O)Cn1cnc2cc(C)c(C)cc21)c1c(C)cccc1CC	-	0	-	0	-	28µM
COc1ccc(Nc2nc(S(=O)(=O)c3ccc(C)cc3)c(Cl)s2)cc1	?	0	-91	?	0	0
O=c1c(-c2nc3ccccc3s2)cccn1Cc1ccc(Cl)cc1	3.26µM	0	0	0	?	0
Cc1cccc(CSc2nc3c(c(=O)[nH]2)C(c2cccc(O)c2)CC(=O)N3)c1 (centres undefined)	-	0	-	0	-	0
Cc1ccc(-n2nc3c(=O)n(C(C)C(=O)NCc4ccc(OC(C)C)cc4)nc(C)c3c2C)cc1 (centres undefined)	-	0	-	-	-	-
O=C(N/N=C/c1cccnc1)c1cc(-c2ccc(Cl)cc2)nc2ccccc12	?	0	0	-	0	0
CC(C)CC(N)c1csc(Nc2ccc(C(=O)c3ccccc3)cc2)n1 (centres undefined)	-	0	-59	?	-	?
FC(F)(F)c1cnc(Sc2nc3nccc(-c4ccc(Cl)cc4)n3n2)c(Cl)c1	3.26µM	0	?	?	16.4µM	?
CCOC(=O)Cc1ccc(NC(=O)N(Cc2ccc(CC)cc2)Cc2cn[nH]c2-c2ccc(OC)cc2)cc1	-	0	-	-	-	-
COc1ccc(Cn2c(N)c(C#N)c3nc4ccccc4nc32)cc1	7.3µM	0	0	0	9.2µM	0
COc1cc(/C=N/Nc2nc(=O)[nH]nc2C)ccc1O	?	0	0	0	15µM	0
Cc1ccc(/C=N/NC(=O)c2cc(-c3cccnc3)nc3ccccc23)cc1	23µM	0	0	0	2.6µM	0
COC(=O)Nc1nc(-c2ccccc2)c(C(=O)c2ccc(Cl)cc2)s1	1µM	0	0	0	1.3µM	?
SMILES	MCF10A rerep	PINK1 modulator	IL1B secr inh	ATXN2 expr inh	SW480 rerep	ATXN viability
COc1ccc(-c2[nH]nc3oc(=O)cc(C)c23)cc1	0	0	0	0	0	0
O=C(COc1ccccc1)N1CCN=C1SCc1cccnc1	0	0	0	0	0	0
COc1cc(CCC(=O)Nc2ncc(C)s2)cc(OC)c1OC	0	0	0	0	0	?
O=C(Cn1ncc2c3ccccc3n(Cc3cccc(Cl)c3)c2c1=O)N1CCCCCC1	-	0	-	0	-	0
CCOc1ccc(CCNC(=O)Cn2c(=O)c3cccn3c3cccnc32)cc1	0	0	-66	0	0	0
CCCS(=O)(=O)NCCc1csc2nc(-c3ccc(OC)cc3)nn12	-	0	-	-	-	-
O=C(c1cnc(N2CCCCC2)c2ccccc12)N1CCN(c2cccc(Cl)c2)CC1	-	0	-	-	-	-
Cc1ccccc1NC1=C/C(=N\S(=O)(=O)c2cccs2)c2ccccc2C1=O	?	0	-93.5	7.94µM	4.11µM	6.31µM
Cc1cc(Br)c(NC(=O)COn2nnc3ccc(S(C)(=O)=O)cc32)c(Br)c1	0	0	-65.5	0	0	0
O=C1c2ccccc2C(=O)c2c(/C=C/N3CCCCC3)ccnc21	?	0	-107	?	21µM	?
NNC(=O)c1sccc1OCc1ccc(F)cc1	0	0	0	0[11.3 µM]	0	0
CC(=O)Nc1ccc(-c2csc(Nc3ccc(S(N)(=O)=O)cc3)n2)cc1	0	0	0	0	0	0
OC[C@@H](O)[C@H](O)[C@H](O)[C@@H](O)CO	-	-	-	0	-	0
COc1ccc2c(C)c(CCC(=O)NCCc3ccccc3OC)c(=O)oc2c1	-	0	-	0	-	0
CC1(C)Cc2nc3sc4c(SCC(=O)NCc5ccco5)ncnc4c3cc2CO1	3.3µM	0	0	0	3.3µM	?
N[C@H](C(=O)O)[C@@H](O)c1ccc(O)c(O)c1	-	-	-	0	-	0
O=Nc1c(O)n(Cc2ccc(Cl)cc2Cl)c2ccccc12	?	0	-58.0	0	0	0
Cc1ccc(C)c(Cn2c3ccccc3c3cnn(CC(=O)NCCCN4CCOCC4)c(=O)c32)c1	0	0	-55	?	0	0
c1ccc(COc2cccc(-c3cc4nc(NCCc5ccncc5)ccn4n3)c2)cc1	-	0	-60	?	-	?
COC(=O)c1ccccc1-c1ccc(C(c2c(C)[nH][nH]c2=O)c2c(C)[nH][nH]c2=O)o1	14.1µM	0	?	0	0	0
CC1(C)SC(=S)N(/N=C/c2ccc(O)cc2)C1N(O)C(=O)Nc1ccc([N+](=O)[O-])cc1 (centres undefined)	0	0	0	0	0	?
Cn1c(/C(C#N)=C/c2ccccc2Br)nc2ccccc21	-	0	-	-	-	-
O=C(c1ccc(OC2CCN(C/C=C/c3ccc(F)cc3)CC2)cc1)N1CCCC1	0	0	-71	0	0	0
CN1C(=O)C(O)(CC(=O)c2ccc3c(c2)OCO3)c2ccccc21 (centres undefined)	0	?	0	0	0	0
COc1ccccc1C(C(=O)c1ccccc1)c1ccc2ccccc2c1 (centres undefined)	-	-	-71	-	-	-
CCOc1ccc(NC(=O)CC2C(=O)N(c3ccccc3)C(=O)N2C2CCCCC2)cc1 (centres undefined)	-	0	-	0	-	0
CCN(CC)S(=O)(=O)c1cccc(C(=O)NCC2CCCCC2)c1	0	0	0	0	0	0
COc1cccc(OC)c1C(=O)NCc1ccco1	-	0	0	-	-	0
